In PubChem BioAssay (NCATS):
Inconclusive results are not listed. Activity calls are given as the source filed them. The call rests on the fitted dose curve; in most records, active means well fitted curve in the direction sought with a large enough effect; inconclusive means small, poorly fitted or top-dose-only effect, or another doubt; inactive means no such curve, though single readings can be large; an effect the other way counts as inactive or inconclusive.

What was measured:
[1] = system: NIH3T3; experiment: Cytotoxic Profiling of Annotated Libraries Using Quantitative High-Throughput Screening (AID 1296008); settings: Five cell lines viability, CellTiter-Glo ATP luminescence, 48-72 h; max response: hits give low values; further: nearly all actives have a fitted effect of over 60% in size
Procedure, shortened: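 Cytotoxicity was measured as CellTiter-Glo ATP luminescence, read after 10 min at room temperature. Compound treatment of the cells lasted 48 or 72 hr at 37 degrees Celsius in a qHTS format.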

[2] = system: HACAT; experiment: qHTS assay to identify novel small-molecules to repurpose for Merkel cell carcinoma treatment (AID 1296009); settings: MCC and control cell lines, CellTiter-Glo viability, 72 h; at 44.8 µM (top of the series) unless noted; further: nearly all actives have a fitted effect of over 60% in size
Procedure, shortened: (§1)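 72 hr, 37 degree celsius; NPC 8-pt / MIPE 11-pt dose response; compound pinned in DMSO; CellTiter-Glo, 10 min RT, luminescence; normalized to no-cell and DMSO controls.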

[3] = system: MCC-13; experiment: as above; settings: MCC and control cell lines, CellTiter-Glo viability, 72 h; series mostly up to 46 µM
Procedure, shortened: as §1

[4] = system: MKL-1; experiment: as above; settings: MCC and control cell lines, CellTiter-Glo viability, 72 h; series mostly up to 46 µM
Procedure, shortened: as §1

[5] = system: MKL-2; experiment: as above; settings: MCC and control cell lines, CellTiter-Glo viability, 72 h; series mostly up to 46 µM
Procedure, shortened: as §1

[6] = system: NIH3T3; experiment: as above; settings: MCC and control cell lines, CellTiter-Glo viability, 72 h; at 44.8 µM (top of the series) unless noted
Procedure, shortened: as §1

[7] = system: UISO; experiment: as above; settings: MCC and control cell lines, CellTiter-Glo viability, 72 h; series mostly up to 46 µM
Procedure, shortened: as §1

[8] = system: WaGa; experiment: as above; settings: MCC and control cell lines, CellTiter-Glo viability, 72 h; series mostly up to 46 µM
Procedure, shortened: as §1

[9] = system: C33A; experiment: Primary qHTS to identify gynecologic anti-cancer compounds using libraries of approved drugs and bioactive compounds (AID 1345084); settings: Gynecologic cancer cell panel viability, ATPlite luminescence, 48 h; series mostly up to 57.5 µM; further: nearly all actives have a fitted effect of over 55% in size
Procedure, shortened: (§2)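 48 h compound exposure at 37 C, 5% CO2; five-point qHTS. ATPlite luminescence readout of cell ATP.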

[10] = system: CASKI; experiment: as above; settings: Gynecologic cancer cell panel viability, ATPlite luminescence, 48 h; series mostly up to 57.5 µM
Procedure, shortened: as §2

[11] = system: Es-2; experiment: as above; settings: Gynecologic cancer cell panel viability, ATPlite luminescence, 48 h; series mostly up to 57.5 µM
Procedure, shortened: as §2

[12] = system: HeLa; experiment: as above; settings: Gynecologic cancer cell panel viability, ATPlite luminescence, 48 h; series mostly up to 57.5 µM
Procedure, shortened: as §2

[13] = system: Hek293T; experiment: as above; settings: Gynecologic cancer cell panel viability, ATPlite luminescence, 48 h, control line for the selectivity index; series mostly up to 57.5 µM
Procedure, shortened: as §2

[14] = system: OV90; experiment: as above; settings: Gynecologic cancer cell panel viability, ATPlite luminescence, 48 h; series mostly up to 57.5 µM
Procedure, shortened: as §2

[15] = system: PA-1; experiment: as above; settings: Gynecologic cancer cell panel viability, ATPlite luminescence, 48 h; series mostly up to 57.5 µM
Procedure, shortened: as §2

[16] = system: SKOV3; experiment: as above; settings: Gynecologic cancer cell panel viability, ATPlite luminescence, 48 h; series mostly up to 57.5 µM
Procedure, shortened: as §2

[17] = system: MCC-26; experiment: qHTS assay to identify novel small-molecules to repurpose for Merkel cell carcinoma treatment (AID 1296009); settings: MCC and control cell lines, CellTiter-Glo viability, 72 h; series mostly up to 46 µM; further: nearly all actives have a fitted effect of over 60% in size
Procedure, shortened: as §1

[18] = system: JEG-3; experiment: Primary qHTS to identify gynecologic anti-cancer compounds using libraries of approved drugs and bioactive compounds (AID 1345084); settings: Gynecologic cancer cell panel viability, ATPlite luminescence, 48 h; series mostly up to 57.5 µM; further: nearly all actives have a fitted effect of over 55% in size
Procedure, shortened: as §2

[19] = system: CAOV3; experiment: as above; settings: Gynecologic cancer cell panel viability, ATPlite luminescence, 48 h; series mostly up to 57.5 µM
Procedure, shortened: as §2
On the % scale 0 is the no-effect control and ±100 the full control effect; potency means the concentration at half of the fitted maximal effect.

COc1cc(NC(C)CCCN)c2ncccc2c1 (stereo not drawn)
active: Potency [3] 16.8 µM | Potency [4] 2.99 µM | Potency [5] 4.22 µM | Potency [7] 3.35 µM | Potency [8] 3.76 µM
inactive: outcome [1] | outcome [2] | outcome [6] | Potency [9] | Potency [10] | Potency [11] | Potency [12] | Potency [13] | Potency [14] | Potency [15] | Potency [16]

C/C(=N\O)c1ccc(OCC(=O)N2CCCCC2)cc1
inactive: max response [1] -0.0363% | Potency [3] | Potency [17] | Potency [4] | Potency [5] | Potency [7] | Potency [8] | Potency [9] | Potency [10] | Potency [12] | Potency [13] | Potency [15]

CCCOC(=O)c1ccc(O)cc1
inactive: max response [1] 3.51% | Potency [3] | Potency [4] | Potency [5] | Potency [7] | Potency [8] | Potency [9] | Potency [10] | Potency [11] | Potency [12] | Potency [13] | Potency [18] | Potency [14] | Potency [15] | Potency [16]

O=C(O)c1ccccc1Nc1cccc(C(F)(F)F)c1
inactive: max response [1] -2.26% | Potency [3] | Potency [4] | Potency [5] | Potency [7] | Potency [8] | Potency [9] | Potency [10] | Potency [11] | Potency [12] | Potency [13] | Potency [18] | Potency [14] | Potency [15]

COC(=O)c1nc(Cl)c(Cl)nc1N
active: Potency [1] 10.6 µM | Potency [3] 0.944 µM | Potency [4] 1.33 µM | Potency [5] 0.299 µM | Potency [7] 6.68 µM | Potency [8] 1.5 µM | Potency [9] 8.91 µM | Potency [12] 7.08 µM | Potency [13] 14.1 µM | Potency [15] 14.1 µM

COc1cccc2c1C(=O)c1c(O)c3c(c(O)c1C2=O)C[C@@](O)(C(=O)CO)C[C@@H]3O[C@H]1C[C@H](N)[C@H](O[C@@H]2CCCCO2)[C@H](C)O1
active: Potency [1] 0.188 µM | Potency [3] 3.76 µM | Potency [4] 0.0944 µM | Potency [5] 0.0473 µM | Potency [7] 2.99 µM | Potency [9] 10 µM | Potency [10] 12.6 µM | Potency [11] 7.08 µM | Potency [13] 10 µM | Potency [15] 2.51 µM | Potency [16] 12.6 µM
inactive: Potency [12]

Cc1c(Nc2ncccc2C(=O)O)cccc1C(F)(F)F
inactive: max response [1] -21.5% | Potency [3] | Potency [17] | Potency [4] | Potency [5] | Potency [7] | Potency [8] | Potency [9] | Potency [19] | Potency [10] | Potency [11] | Potency [12] | Potency [13] | Potency [18] | Potency [14] | Potency [15] | Potency [16]

CCCCCCCCCCCCCCCC(=O)OC(C)C
inactive: outcome [1] | Potency [3] | Potency [4] | Potency [5] | outcome [6] | Potency [7] | Potency [8] | Potency [9] | Potency [19] | Potency [10] | Potency [11] | Potency [12] | Potency [13] | Potency [18] | Potency [14] | Potency [15] | Potency [16]
